From PubChem BioAssay
Active and inactive are the calls of the source. How the calls were made is not given here.

The compounds below were run against Pantothenate synthetase (Mycobacterium tuberculosis (strain ATCC 25618 / H37Rv)) (UniProt P9WIL5) (assay: Coupled enzyme confirmation of inhibitors against recombinant Mtb PanC (AID 375;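 further: 0% = full reaction with vehicle and 100% = no enzyme background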)). Settings: coupled enzyme assay; at 10 µM, active compounds read high.
Chain of Pantothenate synthetase (Mycobacterium tuberculosis (strain ATCC 25618 / H37Rv)) (P9WIL5 whole entry, looked up): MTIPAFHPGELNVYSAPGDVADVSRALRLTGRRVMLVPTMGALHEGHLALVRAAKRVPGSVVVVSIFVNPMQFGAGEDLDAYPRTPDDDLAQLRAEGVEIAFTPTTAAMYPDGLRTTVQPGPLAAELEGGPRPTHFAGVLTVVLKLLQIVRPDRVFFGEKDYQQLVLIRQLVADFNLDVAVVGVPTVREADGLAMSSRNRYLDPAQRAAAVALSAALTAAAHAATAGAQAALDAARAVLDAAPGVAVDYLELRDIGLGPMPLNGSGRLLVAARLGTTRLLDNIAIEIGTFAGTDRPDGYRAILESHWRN
In the case of `CCCC(=O)Nc1ccc(NC(=O)c2cccs2)cn1`, the inhibition is reported as 5% (inactive). In the case of `c1ccc(CN2C3=NCCCN3c3ccccc32)cc1`, the inhibition is reported as 0% (inactive). `Fc1ccc(Cn2nnc(-c3ccc(CN4CCOCC4)cc3)n2)cc1` was tested, and the inhibition was 0% (inactive). For `CCN(CC)CCN1C(=O)c2oc3ccc(F)cc3c(=O)c2C1c1ccncc1` (stereo not given), the inhibition was 0% (inactive). `CCOC(=O)C1=C(c2ccccc2)Nc2nc(C)nn2C1c1cccc(OC)c1OC` (stereo not given) was tested, and the inhibition was 0% (inactive). `Cc1ccccc1OCc1nc2ccccc2c(=O)n1/N=C/c1ccco1` was tested, and the inhibition was 0% (inactive). In the case of `COc1cccc(NC(=O)N(Cc2ccco2)C(C)c2cccs2)c1` (stereo not given), the inhibition is reported as 2% (inactive). `CC(C)(C)NCC(O)COc1cccc2c1C[C@H](O)[C@H](O)C2` (stereo not given in full) was tested, and the inhibition was 0% (inactive). With `COc1ccc(Br)cc1S(=O)(=O)N1CC(C)OC(C)C1` (stereo not given) the inhibition was 7% (inactive). For `O=c1c2ccccc2nc2n1CCN2`, the inhibition was 0% (inactive). `O=C(Nc1ccc(O)cc1)C1CCCN1S(=O)(=O)c1ccc(F)cc1` (stereo not given) was tested, and the inhibition was 0% (inactive). `Cn1c(=O)c2c(nc(SCC(=O)O)n2Cc2cccc(C(F)(F)F)c2)n(C)c1=O` was tested, and the inhibition was 8% (inactive). `O=c1[nH]c2cc3c(cc2cc1C(c1nnnn1C1CCCCC1)N1CCSCC1)OCCO3` (stereo not given) was tested, and the inhibition was 4% (inactive). `COc1ccc(NC(=O)N2CCC(c3nc(-c4cccs4)no3)CC2)cc1` was tested, and the inhibition was 0% (inactive). With `CC(C)(C)NCC(O)c1cc(O)cc(O)c1` (stereo not given) the inhibition was 0% (inactive). In the case of `c1ccc(-c2nn3nnnc3c3ccccc23)cc1`, the inhibition is reported as 4% (inactive). With `CCN(CC)S(=O)(=O)c1ccc(Br)c(OC)c1` the inhibition was 0% (inactive). With `N#Cc1cc2sc3nnc(-c4ccncc4)n3c2cc1C#N` the inhibition was 0% (inactive). For `CCOC(=O)c1sc(Nc2nc3c(OC)cccc3s2)nc1C`, the inhibition was 1% (inactive). With `COc1ccc(OCC(=O)N2CCN(C(=O)c3cccs3)CC2)cc1` the inhibition was 5% (inactive). With `NC(=O)C1CCN(C(=S)c2cccs2)CC1` the inhibition was 0% (inactive). In the case of `CC(C(=O)NCCCN1CCOCC1)n1cccc1C(=O)c1ccccc1` (stereo not given), the inhibition is reported as 0% (inactive). `Cc1cc(/C=N\O)c(C)n1-c1ccncc1` was tested, and the inhibition was 0% (inactive). With `CCCC(=O)Nc1ncnc2c1ncn2[C@@H]1O[C@@H]2COP(=O)(O)O[C@H]2[C@H]1OC(=O)CCC` the inhibition was 0% (inactive). For `CCOc1ccc(-c2nnc3sc(-c4c(OC)cccc4OC)nn23)cc1`, the inhibition was 0% (inactive). With `O=C(c1c(F)cccc1F)N(Cc1ccccn1)C1CCCC1` the inhibition was 1% (inactive). With `CCCOc1cc(C)c(S(=O)(=O)N2CCN(C)CC2)cc1C` the inhibition was 4% (inactive). In the case of `NCCCCCc1nnc(SC/C=C/c2ccccc2)o1`, the inhibition is reported as 0% (inactive). In the case of `Cc1cccc(N2CCN(C(=O)c3cc4c(=O)[nH]c5ccccc5c4n3C)CC2)c1C`, the inhibition is reported as 7% (inactive). With `CCC(Oc1ccc2ccccc2c1)C(=O)O` (stereo not given) the inhibition was 0% (inactive). For `Cc1nn(-c2ccc(F)cc2)c2sc(C(=O)O)cc12`, the inhibition was 0% (inactive). With `CCOc1ccc(C2/C(=C(/O)c3ccc(OC)cc3)C(=O)C(=O)N2c2cc(C)on2)cc1OC` (stereo not given) the inhibition was 0% (inactive). With `CCOCCCNC(=O)C(NC(=O)c1ccccn1)c1ccc(C)cc1` (stereo not given) the inhibition was 0% (inactive). In the case of `COc1cc2nc(N3CCN(C(=O)c4ccco4)CC3)nc(N)c2cc1OC`, the inhibition is reported as 2% (inactive). In the case of `Nc1nc(SCCOc2ccccc2)n[nH]1`, the inhibition is reported as 0% (inactive). For `Cc1cc(O)c(C2(C(F)(F)F)NCCNC2=O)cc1C` (stereo not given), the inhibition was 5% (inactive). With `Cc1ccc(NC(=O)CN(C)S(=O)(=O)c2cccc3nsnc23)cc1Cl` the inhibition was 1% (inactive). `Cc1c(C(=O)NCc2cccnc2)sc2ncn(CC(=O)N3CCCCC3C)c(=O)c12` (stereo not given) was tested, and the inhibition was 0% (inactive). For `OCCOCCN1CCN(C(c2ccccc2)c2ccc(Cl)cc2)CC1` (stereo not given), the inhibition was 1% (inactive). For `COc1ccc(S(=O)(=O)N(C)c2ccc(C(=O)N3CCOCC3)cc2)cc1`, the inhibition was 0% (inactive).
